Sampled rows, rich in hits. Any-hit rate of the full collection: about 4.1%.
tim10-1 inh – tim10-1 yeast growth inhibition. S. cerevisiae tim10-1 ts strain growth, BacTiter-Glo, 24 h. inhibition, % at 20 µM. 2.2% of 330,000 active. AID 463190;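 active = inhibition of at least 40%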;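 note: mutant grown at 25 °C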
TIM10 inh – TIM10 yeast growth inhibition. 1.4% of 330,000 active. S. cerevisiae TIM10 strain growth, BacTiter-Glo luminescence, 24 h. AID 463195. inhibition, % at 10 µM;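 active = inhibition of 40% or more at the single tested concentration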;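 note: wild-type TIM10 isogenic control strain grown at permissive 25 °C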
NALP1 yeast inh – inhibitors of NALP1 inflammasome in yeast. AID 2071. inhibition, % at 10 µM. S. cerevisiae NALP1/ASC/caspase-1 growth, X-gal OD620, 72 h. 0.61% of 280,000 active; in the data active = inhibition mostly above about 24%, no sharp cut-off; inactive = mostly below about 32%
tim23-1 inh – growth inhibitors of tim23-1 mutant yeast; S. cerevisiae tim23-1 growth, BacTiter-Glo luminescence, 24 h; inhibition, % at 20 µM; 1.3% of 330,000 active;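 active = growth inhibition of the mutant yeast at or above 50%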;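 note: temperature-sensitive mutant grown at 25 °C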
NLRP3 yeast inh – inhibitors of NALP3 inflammasome in yeast | Yeast reconstituted NLRP3/ASC/caspase-1, beta-gal luminescence, 24 h | inhibition, % at 10 µM | 0.39% of 330,000 active | AID 2825;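 active = inhibition of 50% or more; inactive = inhibition below 50%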
tim10-1 conf – confirmation of tim10-1 mutant yeast growth inhibitors; 56% of 7,400 active; shares compounds with tim10-1 inh; inhibition, % at 20 µM; S. cerevisiae tim10-1 ts strain growth, BacTiter-Glo, 24 h;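 active = inhibition of yeast growth at or above a set limit in either of two repeat tests at 20 µM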;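 note: tim10-1 mutant grown at permissive 25 °C to find synthetic lethal compounds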
Large screens that a line does not name were inactive (follow-up assays come after a bar, where shown).

CC(=O)Nc1cc(C)nn1-c1nc(C)cc(C)n1	none
Cn1c(SCC(=O)NNC(=O)Nc2ccccc2)nnc1-c1ccccc1	none (no result: NALP1 yeast inh)
COc1cc(NC(=O)C2=C(N3CCOCC3)/C(=C/c3ccc(Cl)cc3)CC2)cc(OC)c1OC	tim10-1 inh 44 | tim10-1 conf 44
Cc1nnc(SC2CC(=O)N(c3ccccc3)C2=O)s1 (stereo not given)	tim10-1 inh 47 | tim10-1 conf 38
CC1(C)CC(=O)c2cn3c(nc2C1)nc1ccccc13	none
Cc1cc2nc(/C(C#N)=C\c3ccc(-c4ccccc4C(=O)O)o3)[nH]c2cc1C	tim10-1 inh 46.4 | tim10-1 conf 38.9
CCc1nc(N2CCCCC2)c2oc3ccccc3c2n1	tim10-1 inh 40.5 | tim10-1 conf inactive
COC(=O)N1C(=O)[C@@](c2ccccc2)(C2CCCC2)N1C(=O)OC	tim10-1 inh 41.9 | tim10-1 conf 32.0
O=[N+]([O-])c1cc(Cl)ccc1N1CCN(c2ccccc2O)CC1	tim10-1 inh 59 | tim10-1 conf 53
O=C(Nc1cccc(Cl)c1)c1nc[nH]c1C(=O)N1CCN(c2ccccc2)CC1	none (no result: NALP1 yeast inh)
CC1CCC2C(=O)N(c3ccccc3OC(=O)c3ccccc3F)C(=O)C2C1 (stereo not given)	none
COc1ccc(/C=N/NC(=O)CCCOc2ccc(Cl)cc2Cl)cc1	tim10-1 inh 47 | tim10-1 conf inactive
COCCn1c(=S)[nH]c2cc(C(=O)N3CC(C)CC(C)C3)ccc2c1=O (stereo not given)	tim10-1 inh 41.1 | tim10-1 conf inactive
NC(=O)COc1ccc(/C=N\NC(=O)CC(=O)NCCc2ccccc2)cc1	none
CC[N+](CC)(CC#Cc1ccccc1)CC(=O)c1ccc(Cl)cc1	tim10-1 inh 51 | tim10-1 conf 45
Cc1cc(C)n(CCc2nc(-c3cc4ccccc4o3)cs2)n1	tim10-1 inh 42.7 | tim10-1 conf inactive
CSc1cccc(NC(=S)N2CCC(c3ccccc3)C2)c1 (stereo not given)	tim10-1 inh 48 | tim10-1 conf inactive
O=C(O)/C(=C\c1ccc(-c2ccccc2[N+](=O)[O-])o1)c1ccccc1	tim10-1 inh 40 | tim10-1 conf 52
Cc1ccccc1-n1c(SCc2ccccn2)nc2n[nH]c(C)c2c1=N	tim10-1 inh 40.2 | tim10-1 conf 38.4
COc1ccc(C2CC(c3ccc(Br)cc3)=NN2C(=O)CSC2=NN3CCCC(=O)N=C3S2)cc1 (stereo not given)	none
O=C(c1cccc(N2CCCC2=O)c1)N1CCN(c2cccc(Cl)c2)CC1	none
COc1ccc([N+](=O)[O-])cc1NC(=O)c1ccc(Br)s1	none
CCOc1ccc(NC(=O)CN(C)C(=O)c2c(-c3ccccc3Cl)noc2C)cc1OCC	none (no result: NALP1 yeast inh)

High-throughput results (PubChem)
